B1: unnamed (peptide)
chain: IKKRNKIRLPSGSPE

The binders below were run against AgAbp1 (assay: SPOT peptide array binding signal intensity (averaged, normalized) (arbitrary units (background-subtracted, floor 0; scale differs between SH3 domains)); higher = stronger binding of the SH3 domain to the peptide).
How it was run: (§1)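 Four yeast species supplied the SH3 domains, which were expressed as GST fusions in E. coli BL21(DE3) and purified on glutathione Sepharose. Incubation with cellulose membranes carrying synthetic 15-mer peptides, cysteines exchanged for serines, ran overnight at 4°C at 10 μg/ml in TBS-based blocking buffer. Binding signal is reported as normalized, background-subtracted spot intensity averaged over replicates, in arbitrary units not shared between domains.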
For B1, the “SPOT peptide array binding signal intensity” value was 286.

Each binder was assayed against AgBbc1 in the same assay as above.
How it was run: as §1
In the case of B1, the “SPOT peptide array binding signal intensity” value is reported as 23.8.

The binders below were run against AgBem1-D1 in the same assay as above.
How it was run: as §1
For B1, the “SPOT peptide array binding signal intensity” value was 55.

These binders were tested against AgBzz1-D1 in the same assay as above.
How it was run: as §1
With B1 the “SPOT peptide array binding signal intensity” value was 22.

These binders were tested against AgBzz1-D2 in the same assay as above.
How it was run: as §1
For B1, the “SPOT peptide array binding signal intensity” value was 34.5.

Each binder was assayed against AgCyk3 in the same assay as above.
How it was run: as §1
In the case of B1, the “SPOT peptide array binding signal intensity” value is reported as 7.

What follows are binders tested against AgFus1 in the same assay as above.
How it was run: as §1
For B1, the “SPOT peptide array binding signal intensity” value was 279.

These binders were tested against AgHof1 in the same assay as above.
How it was run: as §1
For B1, the “SPOT peptide array binding signal intensity” value was 52.5.

These binders were tested against AgHse1 in the same assay as above.
How it was run: as §1
For B1, the “SPOT peptide array binding signal intensity” value was 766.

These binders were tested against AgLsb1 in the same assay as above.
How it was run: as §1
With B1 the “SPOT peptide array binding signal intensity” value was 7.

What follows are binders tested against AgLsb4 in the same assay as above.
How it was run: as §1
With B1 the “SPOT peptide array binding signal intensity” value was 97.

These binders were tested against AgMyo5 in the same assay as above.
How it was run: as §1
For B1, the “SPOT peptide array binding signal intensity” value was 1.75.

The binders below were run against AgNbp2 in the same assay as above.
How it was run: as §1
In the case of B1, the “SPOT peptide array binding signal intensity” value is reported as 202.

The binders below were run against AgRvs167 in the same assay as above.
How it was run: as §1
In the case of B1, the “SPOT peptide array binding signal intensity” value is reported as 5.67.

Each binder was assayed against AgSho1 in the same assay as above.
How it was run: as §1
For B1, the “SPOT peptide array binding signal intensity” value was 36.

What follows are binders tested against AgSla1-D1-D2 in the same assay as above.
How it was run: as §1
For B1, the “SPOT peptide array binding signal intensity” value was 89.

Each binder was assayed against AgSla1-D3 in the same assay as above.
How it was run: as §1
B1 was tested, and the “SPOT peptide array binding signal intensity” value was 7.

What follows are binders tested against CaAbp1-D1 in the same assay as above.
How it was run: as §1
B1 was tested, and the “SPOT peptide array binding signal intensity” value was 1510.

What follows are binders tested against CaAbp1-D2 in the same assay as above.
How it was run: as §1
B1 was tested, and the “SPOT peptide array binding signal intensity” value was 858.

What follows are binders tested against CaBbc1 in the same assay as above.
How it was run: as §1
For B1, the “SPOT peptide array binding signal intensity” value was 94.2.

The binders below were run against CaBem1-D1 in the same assay as above.
How it was run: as §1
In the case of B1, the “SPOT peptide array binding signal intensity” value is reported as 16.

The binders below were run against CaBzz1-D1 in the same assay as above.
How it was run: as §1
In the case of B1, the “SPOT peptide array binding signal intensity” value is reported as 104.

The binders below were run against CaBzz1-D2 in the same assay as above.
How it was run: as §1
For B1, the “SPOT peptide array binding signal intensity” value was 132.

Each binder was assayed against CaCyk3 in the same assay as above.
How it was run: as §1
With B1 the “SPOT peptide array binding signal intensity” value was 17.

Each binder was assayed against CaFus1 in the same assay as above.
How it was run: as §1
With B1 the “SPOT peptide array binding signal intensity” value was 615.

What follows are binders tested against CaHof1 in the same assay as above.
How it was run: as §1
With B1 the “SPOT peptide array binding signal intensity” value was 1.25.

The binders below were run against CaHse1 in the same assay as above.
How it was run: as §1
B1 was tested, and the “SPOT peptide array binding signal intensity” value was 38.

These binders were tested against CaLsb1 in the same assay as above.
How it was run: as §1
For B1, the “SPOT peptide array binding signal intensity” value was 1.5.

The binders below were run against CaLsb4 in the same assay as above.
How it was run: as §1
For B1, the “SPOT peptide array binding signal intensity” value was 79.

The binders below were run against CaMyo5 in the same assay as above.
How it was run: as §1
For B1, the “SPOT peptide array binding signal intensity” value was 1.5.

The binders below were run against CaNbp2 in the same assay as above.
How it was run: as §1
In the case of B1, the “SPOT peptide array binding signal intensity” value is reported as 271.

The binders below were run against CaRvs167 in the same assay as above.
How it was run: as §1
For B1, the “SPOT peptide array binding signal intensity” value was 11.7.

Each binder was assayed against CaRvs167-3 in the same assay as above.
How it was run: as §1
With B1 the “SPOT peptide array binding signal intensity” value was 67.2.

The binders below were run against CaSho1 in the same assay as above.
How it was run: as §1
In the case of B1, the “SPOT peptide array binding signal intensity” value is reported as 506.

The binders below were run against CaSla1-D1-D2 in the same assay as above.
How it was run: as §1
B1 was tested, and the “SPOT peptide array binding signal intensity” value was 30.

The binders below were run against CaSla1-D3 in the same assay as above.
How it was run: as §1
For B1, the “SPOT peptide array binding signal intensity” value was 0.5.

Each binder was assayed against ScAbp1 in the same assay as above.
How it was run: as §1
B1 was tested, and the “SPOT peptide array binding signal intensity” value was 39.

Each binder was assayed against ScBbc1 in the same assay as above.
How it was run: as §1
In the case of B1, the “SPOT peptide array binding signal intensity” value is reported as 12.8.

The binders below were run against ScBem1-D1 in the same assay as above.
How it was run: as §1
With B1 the “SPOT peptide array binding signal intensity” value was 62.

These binders were tested against ScBzz1-D1 in the same assay as above.
How it was run: as §1
For B1, the “SPOT peptide array binding signal intensity” value was 20.

What follows are binders tested against ScBzz1-D2 in the same assay as above.
How it was run: as §1
With B1 the “SPOT peptide array binding signal intensity” value was 15.

The binders below were run against ScCyk3 in the same assay as above.
How it was run: as §1
B1 was tested, and the “SPOT peptide array binding signal intensity” value was 181.

Each binder was assayed against ScFus1 in the same assay as above.
How it was run: as §1
B1 was tested, and the “SPOT peptide array binding signal intensity” value was 242.

Each binder was assayed against ScHof1 in the same assay as above.
How it was run: as §1
In the case of B1, the “SPOT peptide array binding signal intensity” value is reported as 1.5.

The binders below were run against ScHse1 in the same assay as above.
How it was run: as §1
For B1, the “SPOT peptide array binding signal intensity” value was 1420.

These binders were tested against ScLsb1 in the same assay as above.
How it was run: as §1
For B1, the “SPOT peptide array binding signal intensity” value was 6.25.

The binders below were run against ScLsb2 in the same assay as above.
How it was run: as §1
B1 was tested, and the “SPOT peptide array binding signal intensity” value was 11.

What follows are binders tested against ScLsb3 in the same assay as above.
How it was run: as §1
In the case of B1, the “SPOT peptide array binding signal intensity” value is reported as 162.

The binders below were run against ScLsb4 in the same assay as above.
How it was run: as §1
For B1, the “SPOT peptide array binding signal intensity” value was 13.

What follows are binders tested against ScMyo3 in the same assay as above.
How it was run: as §1
With B1 the “SPOT peptide array binding signal intensity” value was 4.

Each binder was assayed against ScMyo5 in the same assay as above.
How it was run: as §1
In the case of B1, the “SPOT peptide array binding signal intensity” value is reported as 6.

What follows are binders tested against ScNbp2 in the same assay as above.
How it was run: as §1
With B1 the “SPOT peptide array binding signal intensity” value was 256.

The binders below were run against ScPex13 in the same assay as above.
How it was run: as §1
In the case of B1, the “SPOT peptide array binding signal intensity” value is reported as 7.5.

These binders were tested against ScRvs167 in the same assay as above.
How it was run: as §1
With B1 the “SPOT peptide array binding signal intensity” value was 33.

These binders were tested against ScSho1 in the same assay as above.
How it was run: as §1
With B1 the “SPOT peptide array binding signal intensity” value was 681.

These binders were tested against ScSla1-D1-D2 in the same assay as above.
How it was run: as §1
In the case of B1, the “SPOT peptide array binding signal intensity” value is reported as 362.

These binders were tested against ScSla1-D3 in the same assay as above.
How it was run: as §1
In the case of B1, the “SPOT peptide array binding signal intensity” value is reported as 30.

What follows are binders tested against SpAbp1-D1 in the same assay as above.
How it was run: as §1
For B1, the “SPOT peptide array binding signal intensity” value was 512.

What follows are binders tested against SpBbc1 in the same assay as above.
How it was run: as §1
B1 was tested, and the “SPOT peptide array binding signal intensity” value was 2.

What follows are binders tested against SpBzz1-D1 in the same assay as above.
How it was run: as §1
For B1, the “SPOT peptide array binding signal intensity” value was 122.

Each binder was assayed against SpBzz1-D2 in the same assay as above.
How it was run: as §1
For B1, the “SPOT peptide array binding signal intensity” value was 2.

The binders below were run against SpCyk3 in the same assay as above.
How it was run: as §1
For B1, the “SPOT peptide array binding signal intensity” value was 6.5.

Each binder was assayed against SpHof1 in the same assay as above.
How it was run: as §1
In the case of B1, the “SPOT peptide array binding signal intensity” value is reported as 253.

What follows are binders tested against SpHof1-2 in the same assay as above.
How it was run: as §1
With B1 the “SPOT peptide array binding signal intensity” value was 4.5.

What follows are binders tested against SpHof1-3 in the same assay as above.
How it was run: as §1
For B1, the “SPOT peptide array binding signal intensity” value was 664.

The binders below were run against SpHse1 in the same assay as above.
How it was run: as §1
B1 was tested, and the “SPOT peptide array binding signal intensity” value was 457.

Each binder was assayed against SpLsb1 in the same assay as above.
How it was run: as §1
In the case of B1, the “SPOT peptide array binding signal intensity” value is reported as 6.5.

Each binder was assayed against SpLsb4 in the same assay as above.
How it was run: as §1
For B1, the “SPOT peptide array binding signal intensity” value was 104.

What follows are binders tested against SpMyo1 in the same assay as above.
How it was run: as §1
B1 was tested, and the “SPOT peptide array binding signal intensity” value was 4.

The binders below were run against SpNbp2 in the same assay as above.
How it was run: as §1
For B1, the “SPOT peptide array binding signal intensity” value was 836.

The binders below were run against SpPex13 in the same assay as above.
How it was run: as §1
For B1, the “SPOT peptide array binding signal intensity” value was 6.

The binders below were run against SpRvs167 in the same assay as above.
How it was run: as §1
In the case of B1, the “SPOT peptide array binding signal intensity” value is reported as 8.5.

The binders below were run against SpSla1-D1-D2 in the same assay as above.
How it was run: as §1
B1 was tested, and the “SPOT peptide array binding signal intensity” value was 1.5.

The binders below were run against SpSla1-D3 in the same assay as above.
How it was run: as §1
B1 was tested, and the “SPOT peptide array binding signal intensity” value was 2.
